An excerpt weighted towards active compounds, which were near 2.9% of everything screened.
H9c2 TAG inh = triacylglycerol accumulation inhibition; 230,000 tested, 0.66% active; inhibition, % at 12.5 µM; H9c2 cells, Nile Red lipid (TAG) fluorescence; cells loaded with 200 µM oleic acid;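 active means pattern-corrected inhibition of lipid staining of at least 50% with the nuclear-stain viability signal not falling by more than 50%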
PfGluPho inh = PfG6PD (Plasmodium falciparum) enzyme inhibition; inhibition, % at 20 µM; AID 504690; PfGluPho enzyme, NADPH resazurin-diaphorase fluorescence; 350,000 tested, 0.78% active;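 active means inhibition reaching at least a set limit at 20 µM in the primary screen, cut at about 59% in these data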
H9c2 protect = modulators protecting cardiomyocytes from myocardial damage | H9c2 cardiomyocytes, H2O2 injury protection, ATPLite, 2 h | protection from H2O2 cell death, % at 20 µM | 360,000 tested, 0.63% active;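 active means compounds giving at least 50% protection of heart cells from peroxide-induced death in the single-dose screen, raw or plate-pattern-corrected value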
A3G deaminase = blocks human APOBEC3G single-stranded DNA deamination. recombinant A3G, ssDNA deamination FAM/TAMRA fluorescence. inhibition, % at 20 µM. 330,000 tested, 0.28% active;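 active means inhibition of at least 40% at 20 µM, with no more than 30% in the related APOBEC3A deaminase screen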
Target sequence (Q9HC16 whole entry, looked up): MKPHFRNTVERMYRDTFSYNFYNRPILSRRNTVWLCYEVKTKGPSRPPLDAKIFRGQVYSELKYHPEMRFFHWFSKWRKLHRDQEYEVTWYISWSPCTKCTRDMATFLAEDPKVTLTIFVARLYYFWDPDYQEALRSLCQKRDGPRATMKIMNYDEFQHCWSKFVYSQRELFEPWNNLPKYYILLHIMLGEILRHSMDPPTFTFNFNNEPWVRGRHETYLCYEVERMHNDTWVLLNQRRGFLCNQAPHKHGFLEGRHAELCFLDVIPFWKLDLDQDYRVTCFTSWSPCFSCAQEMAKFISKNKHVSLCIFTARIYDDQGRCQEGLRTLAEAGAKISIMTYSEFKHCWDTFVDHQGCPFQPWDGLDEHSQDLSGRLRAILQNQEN
A3A deaminase = blocks human APOBEC3A ssDNA deamination. P31941. recombinant A3A, FAM/TAMRA ssDNA deamination fluorescence. inhibition, % at 20 µM. 330,000 tested, 0.41% active. AID 493011;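 active means at least 40% inhibition at 20 µM here, with at most 30% in a related deaminase screen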
Target sequence (P31941 whole entry, looked up): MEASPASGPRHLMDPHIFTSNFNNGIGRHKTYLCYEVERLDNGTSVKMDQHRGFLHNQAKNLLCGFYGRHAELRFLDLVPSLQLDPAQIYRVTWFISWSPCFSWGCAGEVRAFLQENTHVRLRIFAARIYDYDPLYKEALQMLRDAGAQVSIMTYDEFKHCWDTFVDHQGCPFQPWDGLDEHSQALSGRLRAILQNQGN
NadD inh = NadD (S. aureus) enzyme inhibition. purified NadD enzyme, colorimetric absorbance read-out. inhibition, % at 20 µM. 360,000 tested, 0.78% active. AID 602399; in the data active means inhibition above about 26%
PfGluPho conf = PfG6PD inhibition, single-dose confirmed | 2,400 tested, 34% active | AID 504753 | shares compounds with PfGluPho inh | recombinant PfGluPho, NADPH-diaphorase-resazurin fluorescence | inhibition, % at 20 µM;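 active means inhibition of at least 50% at 20 µM in any single replicate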
Diaphorase 10uM = diaphorase inhibition or oxidation at 10 uM NADPH; diaphorase-coupled resazurin reduction, fluorescence, NADPH 10 uM; inhibition, % at 20 µM; AID 504862; 820 tested, 39% active; shares compounds with PfGluPho inh;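 active means average inhibition reaching 50% or more with the compound at 20 µM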;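 further: resorufin red fluorescence formed as diaphorase reduces resazurin using NADPH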
Diaphorase 30uM = inhibits diaphorase or oxidizes, flagging false PfG6PD hits. shares compounds with PfGluPho inh. inhibition, % at 20 µM. Diaphorase/resazurin coupled assay, resorufin fluorescence, 30 uM NADPH. 820 tested, 29% active;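 active means inhibition averaging 50% or more, tested at 20 µM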
Hits are given with their value; n = inactive; x = no result shown.

SMILES | H9c2 TAG inh | PfGluPho inh | H9c2 protect | A3G deaminase | A3A deaminase | NadD inh | PfGluPho conf | others
Cc1ccc(C(=O)/C=C/c2c[nH]c3ccccc23)cc1 | x | n | n | n | n | n | x
O=C(N/N=C/c1ccco1)c1cccc(NC(=O)c2ccccc2Cl)c1 | x | n | n | n | n | n | x
CCOc1ccc(N(CC(=O)NCCSc2ccccn2)S(=O)(=O)c2ccc(Cl)cc2)cc1 | x | n | n | n | n | n | x
Cc1nn(-c2ccccc2)c(Cl)c1/C=N/NC(=O)CCNc1n[nH]c(=O)[nH]c1=O | x | n | x | n | n | x | x
Cc1cccc(NC(=O)c2sc3nc(-c4ccccc4)cn3c2C)n1 | x | 61.0 | n | n | n | n | n
c1ccc2oc(CCc3nc4ccccc4o3)nc2c1 | n | n | n | n | n | n | x
Cc1cc(C(=O)Nc2ccc(N3CCCC3)c(Cl)c2)ccc1[N+](=O)[O-] | n | 67 | n | n | n | n | n
Cc1cccc(N(Cc2ccccc2)C(=O)c2cccc(S(=O)(=O)N3CC(C)OC(C)C3)c2)c1 (stereo unspecified) | n | n | n | n | n | n | x
O=C(NC1(Cc2ccccc2)CCN(Cc2ccc(-c3ccccc3)cc2)C1=O)c1ccccc1 (stereo unspecified) | n | n | n | n | n | n | x
Nc1n[nH]c(=S)n1/N=C1/C(=O)Nc2ccccc21 | n | 73 | n | x | x | n | n
CCOC(=O)c1c(C)n(-c2ccc(C)cc2)c2c(C(C(C)=O)C(=O)O)c(Br)c(O)c(O)c12 (stereo unspecified) | n | 104.9 | n | n | n | n | 101.2 | Diaphorase 10uM=n;Diaphorase 30uM=n
O=C(OCc1cc(=O)n2c(n1)sc1ccccc12)c1ccc2c(=O)n3c(nc2c1)CCC3 | n | n | n | n | n | n | x
COc1ccccc1-n1c(N)c(C(=O)NCC2CCCO2)c2nc3ccccc3nc21 (stereo unspecified) | n | n | n | n | n | n | x
CCOc1ccccc1CNc1ccc(O)cc1 | n | 73.9 | n | x | x | n | 63.4 | Diaphorase 10uM=n;Diaphorase 30uM=n
O=C(O)c1ccc(C=NNC(=O)c2cccc3ccccc23)cc1 | n | n | n | x | x | n | x
COc1ccccc1NC(c1cccnc1)c1ccc2cccnc2c1O (stereo unspecified) | x | n | n | n | n | n | x
CC12CCC(=O)N1C(C(=O)N1CCN(c3cccc(Cl)c3)CC1)CS2 (stereo unspecified) | n | n | n | n | n | n | x
[O-]/[N+](=C\c1ccccc1)c1ccc(Br)cc1 | x | 83.7 | n | n | n | n | 91.4 | Diaphorase 10uM=72.3;Diaphorase 30uM=n
COc1cccc(C(=O)Nc2ccc(NC(=O)c3ccco3)c(Cl)c2)c1 | n | 69.7 | n | n | n | n | n
COc1ccccc1N1CCN(C(=O)CCc2nnc3ccc(N4CCC(C)CC4)nn23)CC1 | x | n | n | n | n | n | x
O=C1C=C(c2c(O)ccc3ccccc23)c2ccccc2C1=O | n | 118.4 | n | x | x | n | 111.5 | Diaphorase 10uM=96.2;Diaphorase 30uM=97.5
COc1cc(-c2cc(C(=O)NCc3ccc(S(N)(=O)=O)cc3)c3ccccc3n2)cc(OC)c1OC | x | n | n | n | n | n | x
O=C1CC(N2CCN(c3ccc(O)cc3)CC2)C(=O)N1Cc1cccs1 (stereo unspecified) | n | 67 | n | n | n | n | n
COc1ccc(Nc2nc(C)c(-c3ccccc3)s2)cc1 | x | 76 | n | x | x | n | n
COc1ccc(-c2cc(=O)oc3c(C)c(OCC(=O)N(C)C)ccc23)cc1 | x | n | n | n | n | n | x
SMILES | H9c2 TAG inh | PfGluPho inh | H9c2 protect | A3G deaminase | A3A deaminase | NadD inh | PfGluPho conf | others
CC(=O)c1sc(NC(=O)c2cnc(Cl)c(Cl)c2)nc1C | x | 62 | n | n | n | n | n
CCOc1ccc(N(CC(=O)N/N=C/c2cc([N+](=O)[O-])ccc2Cl)S(C)(=O)=O)cc1 | n | 87 | n | n | n | n | 60 | Diaphorase 10uM=72;Diaphorase 30uM=n
Cc1ccc(S(=O)(=O)/N=C2/C=C(C3C(=O)CC(C)(C)CC3=O)C(=O)c3ccccc32)cc1 | n | 72.4 | n | n | n | n | 73.4 | Diaphorase 10uM=n;Diaphorase 30uM=n
CC(C)CCNC(=O)C1CCN(S(=O)(=O)c2ccc(-n3cnnn3)cc2)CC1 | x | n | n | n | n | n | x
CCC(C)C(N)C1=NC(C(=O)N[C@@H](CC(C)C)C(=O)N[C@H](CCC(=O)[O-])C(=O)N[C@H](C(=O)N[C@H]2CCCCNC(=O)[C@H](CC(N)=O)NC(=O)[C@@H](CC(=O)[O-])NC(=O)[C@H](Cc3cnc[nH]3)NC(=O)[C@@H](Cc3ccccc3)NC(=O)[C@H]([C@@H](C)CC)NC(=O)[C@@H](CCCN)NC2=O)[C@@H](C)CC)CS1.[Zn+2] (stereo partly specified) | n | 64 | n | x | x | n | n
Cc1nc2ccc(Cl)cc2nc(C)/c1=N\O | n | 60 | n | n | n | n | n
O=[N+]([O-])c1ccc(N/N=C/c2ccc(O)c(O)c2O)c(S(=O)(=O)N2CCOCC2)c1 | x | 66 | n | n | n | 29 | 62 | Diaphorase 10uM=n;Diaphorase 30uM=n
O=C(COc1cccc2ccccc12)Nc1cc(Cl)ccc1C(=O)O | n | 105 | n | n | n | n | 69 | Diaphorase 10uM=60;Diaphorase 30uM=59
COC(=O)Sc1nc(N2CCOCC2)c2c(c1C#N)CC(C)(C)OC2 | n | n | 55 | n | n | n | n
CCOc1cc(/C=N\NC(=O)c2ccc(NC(=O)CC)cc2)ccc1OC(=O)c1ccccc1 | n | n | n | n | n | n | x
C[C@H]1CN([C@@H](C)CO)S(=O)(=O)c2ccc(Br)cc2O[C@H]1CN(C)C(=O)c1cccc(F)c1 | n | n | n | x | x | n | x
O=C(NCCc1ccccc1)C(=O)NCC1OCCN1S(=O)(=O)c1ccc(F)cc1 (stereo unspecified) | n | n | n | n | n | n | x
O=C(COC(=O)CNC(=O)c1ccccc1)NCc1ccc2c(c1)OCO2 | n | n | n | n | n | n | x
CCOc1ccc(CNc2ccc(N3CCCC3)cc2)cc1 | x | 95 | n | n | n | n | 81 | Diaphorase 10uM=n;Diaphorase 30uM=n
CC(C)c1ccc(NC(=O)c2cccc(Br)c2)cc1 | n | 68 | n | n | n | n | n
Clc1cccc(-c2ccc(/C=N/n3cnnc3)o2)c1 | x | n | n | n | n | n | x
C=CCN1CCc2cc(O)c(O)cc2C(c2ccccc2)C1 (stereo unspecified) | n | n | n | n | n | n | x
O=C(CN1C(=O)NC2(CCCC2)C1=O)NNC(=O)c1ccc(Cl)cc1 | n | n | n | n | n | n | x
O=C(N/N=C/c1ccc(N2CCOCC2)o1)c1cccc([N+](=O)[O-])c1 | x | 70 | n | n | n | n | n
Cc1onc(-c2ccccc2)c1C(=O)N/N=C/c1cn(C)c2ccccc12 | n | 90.0 | n | n | n | n | 70.9 | Diaphorase 10uM=68.2;Diaphorase 30uM=57.8
CC(C)(NC(=O)c1ccccc1)c1nc2ccccc2s1 | n | 60 | n | n | n | n | n
CC(C)(C)NCC(=Cc1ccccc1)C(=O)c1ccccc1 | n | n | n | x | x | n | x
CCOc1ccc(C(=O)NCC(=O)N2CCN(c3ccccc3O)CC2)cc1 | x | n | n | n | n | n | x
Cc1ccc(-c2nnc(SCC(=O)NC3CCS(=O)(=O)C3)nc2-c2ccc(C)cc2)cc1 (stereo unspecified) | x | n | n | n | n | n | x
COc1ccc(NC(=O)c2cc3ccccc3cc2O)cc1 | x | 70 | n | n | n | n | n
COc1ccc(/C=N/Nc2ccc([N+](=O)[O-])cc2)cc1O | x | 80.6 | n | n | n | n | n

Assay outcomes (PubChem)
